This is an account of results in ChEMBL document CHEMBL1961873, “Compounds: GSK PKIS; Assays: Nanosyn kinase panel” (2012).

The structures appear in SMILES notation.

The term inhibition denotes the change of the read-out against control, counted positive when it falls.

Experiment [1] deals with Sphingosine kinase 1 (Homo sapiens) (UniProt Q9NYA1). Particulars: at 1 µM.
Experiment [2] concerns the target T1, Sphingosine kinase 2 (Homo sapiens) (UniProt Q9NRA0).
T1 sequence (whole entry): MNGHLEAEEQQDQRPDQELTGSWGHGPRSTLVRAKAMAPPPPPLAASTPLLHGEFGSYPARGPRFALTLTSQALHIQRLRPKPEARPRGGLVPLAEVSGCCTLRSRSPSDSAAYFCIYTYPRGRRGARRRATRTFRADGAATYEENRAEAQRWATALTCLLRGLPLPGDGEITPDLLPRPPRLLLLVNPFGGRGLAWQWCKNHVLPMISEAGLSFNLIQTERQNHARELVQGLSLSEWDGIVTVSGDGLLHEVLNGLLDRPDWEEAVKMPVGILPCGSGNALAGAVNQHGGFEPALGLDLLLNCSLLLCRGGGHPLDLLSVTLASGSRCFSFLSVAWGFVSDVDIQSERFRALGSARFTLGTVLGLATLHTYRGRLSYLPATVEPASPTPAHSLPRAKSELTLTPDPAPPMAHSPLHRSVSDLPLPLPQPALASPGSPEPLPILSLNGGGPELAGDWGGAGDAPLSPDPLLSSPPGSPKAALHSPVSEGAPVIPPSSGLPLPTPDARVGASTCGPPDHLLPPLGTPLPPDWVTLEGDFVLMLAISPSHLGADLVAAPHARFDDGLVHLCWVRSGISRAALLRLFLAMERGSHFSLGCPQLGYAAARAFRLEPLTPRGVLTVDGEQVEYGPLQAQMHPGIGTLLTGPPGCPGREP
Particulars: at 0.1 µM.

Experiment [3] addresses T1, Sphingosine kinase 2 (Homo sapiens). The note with it: at 1 µM.
Experiment [4] concerns the target Casein kinase II subunit alpha (Homo sapiens) (UniProt P68400). Particulars: at 0.1 µM.
For experiment [5] the target is unchanged. Particulars: at 1 µM.
For experiment [6], the target named is T2, Inhibitor of nuclear factor kappa-B kinase subunit alpha (Homo sapiens) (UniProt O15111).
T2 sequence (whole entry): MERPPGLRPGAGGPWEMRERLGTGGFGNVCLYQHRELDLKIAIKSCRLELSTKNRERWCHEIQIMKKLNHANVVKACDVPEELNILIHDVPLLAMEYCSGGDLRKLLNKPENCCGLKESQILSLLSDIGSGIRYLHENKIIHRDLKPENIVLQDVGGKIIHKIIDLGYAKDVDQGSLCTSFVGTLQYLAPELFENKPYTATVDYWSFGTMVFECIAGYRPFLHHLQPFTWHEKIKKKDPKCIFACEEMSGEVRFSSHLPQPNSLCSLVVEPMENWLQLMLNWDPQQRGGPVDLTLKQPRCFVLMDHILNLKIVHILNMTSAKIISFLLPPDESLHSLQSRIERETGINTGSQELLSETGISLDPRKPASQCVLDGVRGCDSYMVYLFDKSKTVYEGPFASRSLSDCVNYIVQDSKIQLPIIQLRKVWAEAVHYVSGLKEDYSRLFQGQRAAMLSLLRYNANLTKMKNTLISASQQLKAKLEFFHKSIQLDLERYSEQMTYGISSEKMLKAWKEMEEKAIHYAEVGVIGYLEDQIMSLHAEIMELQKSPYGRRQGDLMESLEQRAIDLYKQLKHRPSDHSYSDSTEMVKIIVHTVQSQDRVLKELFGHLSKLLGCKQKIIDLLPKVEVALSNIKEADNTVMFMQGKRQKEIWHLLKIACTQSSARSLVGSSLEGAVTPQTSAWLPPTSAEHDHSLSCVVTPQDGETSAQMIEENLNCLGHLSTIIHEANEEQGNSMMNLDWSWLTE
The note with it: at 0.1 µM.

In experiment [7] the target is T2, Inhibitor of nuclear factor kappa-B kinase subunit alpha (Homo sapiens). The note with it: at 1 µM.
In experiment [8] the target is T3, Inhibitor of nuclear factor kappa-B kinase subunit beta (Homo sapiens) (UniProt O14920).
T3 sequence (whole entry): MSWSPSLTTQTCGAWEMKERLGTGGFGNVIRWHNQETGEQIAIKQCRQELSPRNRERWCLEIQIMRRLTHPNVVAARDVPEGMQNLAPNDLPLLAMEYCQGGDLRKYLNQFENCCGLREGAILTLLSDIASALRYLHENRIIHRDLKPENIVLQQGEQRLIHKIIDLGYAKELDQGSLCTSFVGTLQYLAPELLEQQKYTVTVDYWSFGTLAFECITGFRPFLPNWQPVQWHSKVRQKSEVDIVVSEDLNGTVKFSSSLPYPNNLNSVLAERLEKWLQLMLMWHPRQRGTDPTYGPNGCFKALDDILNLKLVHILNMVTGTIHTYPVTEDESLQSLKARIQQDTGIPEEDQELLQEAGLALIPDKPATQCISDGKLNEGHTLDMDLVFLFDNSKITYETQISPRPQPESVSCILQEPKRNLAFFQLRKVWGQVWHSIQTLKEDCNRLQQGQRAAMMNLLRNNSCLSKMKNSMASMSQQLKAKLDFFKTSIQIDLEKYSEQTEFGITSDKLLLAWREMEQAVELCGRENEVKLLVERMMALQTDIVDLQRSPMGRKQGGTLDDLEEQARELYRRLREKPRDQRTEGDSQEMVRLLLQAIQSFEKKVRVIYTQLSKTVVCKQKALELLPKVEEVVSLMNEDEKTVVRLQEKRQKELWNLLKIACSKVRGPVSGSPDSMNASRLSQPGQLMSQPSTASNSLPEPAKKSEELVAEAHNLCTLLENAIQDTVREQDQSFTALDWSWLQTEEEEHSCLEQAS
The note with it: at 0.1 µM.

Experiment [9] deals with T3, Inhibitor of nuclear factor kappa-B kinase subunit beta (Homo sapiens). The note with it: at 1 µM.
Experiment [10] deals with T4, Inhibitor of nuclear factor kappa-B kinase subunit epsilon (Homo sapiens) (UniProt Q14164).
T4 sequence (whole entry): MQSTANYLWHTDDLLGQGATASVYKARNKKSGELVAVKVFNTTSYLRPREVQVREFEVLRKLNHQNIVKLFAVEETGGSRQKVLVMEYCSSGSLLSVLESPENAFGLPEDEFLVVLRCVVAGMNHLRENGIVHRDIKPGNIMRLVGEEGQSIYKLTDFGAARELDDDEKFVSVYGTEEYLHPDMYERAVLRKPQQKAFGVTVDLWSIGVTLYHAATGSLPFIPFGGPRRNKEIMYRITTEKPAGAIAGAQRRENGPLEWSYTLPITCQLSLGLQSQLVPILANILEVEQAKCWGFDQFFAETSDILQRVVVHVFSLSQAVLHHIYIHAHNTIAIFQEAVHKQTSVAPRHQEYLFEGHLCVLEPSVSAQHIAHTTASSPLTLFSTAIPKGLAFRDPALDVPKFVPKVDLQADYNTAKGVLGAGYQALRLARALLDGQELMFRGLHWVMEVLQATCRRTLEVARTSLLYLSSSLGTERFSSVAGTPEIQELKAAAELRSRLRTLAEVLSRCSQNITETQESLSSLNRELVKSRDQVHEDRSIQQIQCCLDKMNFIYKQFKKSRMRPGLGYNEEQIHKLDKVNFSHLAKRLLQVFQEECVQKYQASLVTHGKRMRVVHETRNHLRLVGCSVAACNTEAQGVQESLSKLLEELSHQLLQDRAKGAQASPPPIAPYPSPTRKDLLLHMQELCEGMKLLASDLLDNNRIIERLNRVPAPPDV
The note with it: at 0.1 µM.

In experiment [11] the target is T4, Inhibitor of nuclear factor kappa-B kinase subunit epsilon (Homo sapiens). Particulars: at 1 µM.
The target in experiment [12] is T5, Serine/threonine-protein kinase Nek1 (Homo sapiens) (UniProt Q96PY6).
T5 sequence (whole entry): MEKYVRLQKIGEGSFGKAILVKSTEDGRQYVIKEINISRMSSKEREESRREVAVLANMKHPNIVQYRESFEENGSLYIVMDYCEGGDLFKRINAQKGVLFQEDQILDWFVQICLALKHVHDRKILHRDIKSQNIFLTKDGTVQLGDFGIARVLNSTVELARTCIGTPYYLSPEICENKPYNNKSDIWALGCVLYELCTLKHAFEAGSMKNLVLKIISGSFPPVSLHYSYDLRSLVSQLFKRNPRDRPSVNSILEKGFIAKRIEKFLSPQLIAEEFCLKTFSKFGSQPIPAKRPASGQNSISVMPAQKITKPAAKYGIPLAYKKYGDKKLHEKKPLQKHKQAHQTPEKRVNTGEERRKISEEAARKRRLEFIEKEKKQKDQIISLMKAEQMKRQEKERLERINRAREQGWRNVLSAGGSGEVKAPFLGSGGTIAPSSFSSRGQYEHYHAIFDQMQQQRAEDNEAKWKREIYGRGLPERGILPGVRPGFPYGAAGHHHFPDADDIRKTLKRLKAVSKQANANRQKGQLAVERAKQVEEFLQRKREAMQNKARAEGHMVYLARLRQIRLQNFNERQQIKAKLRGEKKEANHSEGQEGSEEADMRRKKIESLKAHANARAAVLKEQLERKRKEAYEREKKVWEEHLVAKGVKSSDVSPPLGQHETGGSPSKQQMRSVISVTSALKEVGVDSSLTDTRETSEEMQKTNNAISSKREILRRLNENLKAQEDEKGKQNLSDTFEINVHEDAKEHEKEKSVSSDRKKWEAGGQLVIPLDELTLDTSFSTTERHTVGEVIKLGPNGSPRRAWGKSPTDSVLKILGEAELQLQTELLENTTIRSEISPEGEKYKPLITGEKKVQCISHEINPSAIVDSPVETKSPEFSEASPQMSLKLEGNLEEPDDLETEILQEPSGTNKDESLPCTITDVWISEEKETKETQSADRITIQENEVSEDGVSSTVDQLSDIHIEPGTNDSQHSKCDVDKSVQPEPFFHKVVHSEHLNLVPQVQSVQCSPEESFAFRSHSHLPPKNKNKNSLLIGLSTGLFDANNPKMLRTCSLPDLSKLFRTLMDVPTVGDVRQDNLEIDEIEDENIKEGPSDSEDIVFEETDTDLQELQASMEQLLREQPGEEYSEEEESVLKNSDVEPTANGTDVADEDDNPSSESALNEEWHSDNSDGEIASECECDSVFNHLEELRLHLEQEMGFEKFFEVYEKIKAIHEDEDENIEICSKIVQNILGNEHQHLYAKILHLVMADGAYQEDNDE
The note with it: at 0.1 µM.

Experiment [13] concerns the target T5, Serine/threonine-protein kinase Nek1 (Homo sapiens). Particulars: at 1 µM.
Experiment [14] addresses T6, Serine/threonine-protein kinase Nek2 (Homo sapiens) (UniProt P51955).
T6 sequence (whole entry): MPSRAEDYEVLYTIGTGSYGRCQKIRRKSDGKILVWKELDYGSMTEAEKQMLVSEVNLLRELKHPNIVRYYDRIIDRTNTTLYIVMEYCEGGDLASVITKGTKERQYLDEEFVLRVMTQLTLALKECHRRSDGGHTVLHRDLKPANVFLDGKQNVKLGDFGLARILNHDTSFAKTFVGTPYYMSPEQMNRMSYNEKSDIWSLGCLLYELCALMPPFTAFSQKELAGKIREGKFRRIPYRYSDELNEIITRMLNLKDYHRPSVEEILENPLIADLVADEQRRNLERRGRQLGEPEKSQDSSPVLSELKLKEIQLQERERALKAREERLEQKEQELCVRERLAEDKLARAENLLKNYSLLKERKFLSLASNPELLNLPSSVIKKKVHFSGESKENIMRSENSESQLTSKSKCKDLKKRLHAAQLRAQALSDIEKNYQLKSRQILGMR
The note with it: at 0.1 µM.

Experiment [15] deals with T6, Serine/threonine-protein kinase Nek2 (Homo sapiens). The note with it: at 1 µM.
For experiment [16], the target named is Serine/threonine-protein kinase Nek6 (Homo sapiens) (UniProt Q9HC98). The note with it: at 0.1 µM.
For experiment [17] the target is unchanged. The note with it: at 1 µM.
In experiment [18] the target is Serine/threonine-protein kinase Nek7 (Homo sapiens) (UniProt Q8TDX7). Particulars: at 0.1 µM.
For experiment [19] the target is unchanged. The note with it: at 1 µM.
In experiment [20] the target is T7, Serine/threonine-protein kinase Nek9 (Homo sapiens) (UniProt Q8TD19).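 Also: reported value is the mean percent inhibition of NEK9.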
T7 sequence (whole entry): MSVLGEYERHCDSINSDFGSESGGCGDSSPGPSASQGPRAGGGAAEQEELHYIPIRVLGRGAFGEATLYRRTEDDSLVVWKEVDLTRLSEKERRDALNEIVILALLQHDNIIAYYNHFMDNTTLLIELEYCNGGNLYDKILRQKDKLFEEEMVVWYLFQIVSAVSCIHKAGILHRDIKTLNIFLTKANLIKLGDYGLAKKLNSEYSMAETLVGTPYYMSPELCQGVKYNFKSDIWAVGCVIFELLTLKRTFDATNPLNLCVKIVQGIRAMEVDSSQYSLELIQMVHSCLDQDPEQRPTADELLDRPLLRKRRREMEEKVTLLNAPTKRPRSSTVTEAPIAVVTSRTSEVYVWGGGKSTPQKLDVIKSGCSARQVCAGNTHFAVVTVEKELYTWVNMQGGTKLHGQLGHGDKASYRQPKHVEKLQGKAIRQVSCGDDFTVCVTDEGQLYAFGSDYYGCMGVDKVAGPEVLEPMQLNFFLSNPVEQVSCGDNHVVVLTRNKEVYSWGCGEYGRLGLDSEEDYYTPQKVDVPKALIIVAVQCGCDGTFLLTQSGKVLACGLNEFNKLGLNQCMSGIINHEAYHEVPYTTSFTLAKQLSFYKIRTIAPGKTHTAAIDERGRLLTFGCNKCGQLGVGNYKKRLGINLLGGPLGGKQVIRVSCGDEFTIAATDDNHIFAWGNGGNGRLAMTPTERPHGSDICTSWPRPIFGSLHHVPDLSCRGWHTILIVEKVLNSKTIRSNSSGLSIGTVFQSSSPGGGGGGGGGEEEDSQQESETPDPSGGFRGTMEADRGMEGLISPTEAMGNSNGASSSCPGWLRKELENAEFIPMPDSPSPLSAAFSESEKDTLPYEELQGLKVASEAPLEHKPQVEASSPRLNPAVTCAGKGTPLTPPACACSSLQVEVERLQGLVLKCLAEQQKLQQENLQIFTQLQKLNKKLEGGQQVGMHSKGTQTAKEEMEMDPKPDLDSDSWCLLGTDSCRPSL
The note with it: at 0.1 µM.

Sequence of Casein kinase II subunit alpha (Homo sapiens) (P68400 whole entry, looked up): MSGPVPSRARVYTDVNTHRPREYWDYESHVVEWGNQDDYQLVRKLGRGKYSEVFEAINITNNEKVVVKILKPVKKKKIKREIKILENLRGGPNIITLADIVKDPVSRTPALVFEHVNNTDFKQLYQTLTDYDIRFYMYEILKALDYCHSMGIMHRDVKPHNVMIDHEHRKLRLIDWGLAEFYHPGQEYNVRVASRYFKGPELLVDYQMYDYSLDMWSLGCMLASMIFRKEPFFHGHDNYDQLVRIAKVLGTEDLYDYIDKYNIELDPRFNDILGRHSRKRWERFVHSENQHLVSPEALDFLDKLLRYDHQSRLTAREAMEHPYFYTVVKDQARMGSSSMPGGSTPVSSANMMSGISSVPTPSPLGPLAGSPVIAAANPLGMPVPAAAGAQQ
Sequence of Serine/threonine-protein kinase Nek7 (Homo sapiens) (Q8TDX7 whole entry, looked up): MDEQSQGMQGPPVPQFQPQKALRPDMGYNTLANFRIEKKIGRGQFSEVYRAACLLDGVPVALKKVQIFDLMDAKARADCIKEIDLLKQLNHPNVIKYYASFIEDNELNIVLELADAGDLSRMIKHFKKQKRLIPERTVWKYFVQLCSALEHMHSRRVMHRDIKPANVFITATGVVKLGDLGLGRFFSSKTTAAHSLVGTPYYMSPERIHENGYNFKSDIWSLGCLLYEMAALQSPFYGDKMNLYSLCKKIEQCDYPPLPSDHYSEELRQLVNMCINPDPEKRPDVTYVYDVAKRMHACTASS
Sequence of Serine/threonine-protein kinase Nek6 (Homo sapiens) (Q9HC98 whole entry): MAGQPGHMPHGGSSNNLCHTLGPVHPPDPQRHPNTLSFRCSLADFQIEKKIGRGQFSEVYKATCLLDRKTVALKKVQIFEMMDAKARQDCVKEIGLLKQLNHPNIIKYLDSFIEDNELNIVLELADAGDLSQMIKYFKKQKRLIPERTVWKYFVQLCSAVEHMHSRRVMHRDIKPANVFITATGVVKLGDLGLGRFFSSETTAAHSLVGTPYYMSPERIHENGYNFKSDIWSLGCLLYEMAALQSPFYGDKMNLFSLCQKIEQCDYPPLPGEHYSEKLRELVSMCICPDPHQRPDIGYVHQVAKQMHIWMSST
Sequence of Sphingosine kinase 1 (Homo sapiens) (Q9NYA1 whole entry): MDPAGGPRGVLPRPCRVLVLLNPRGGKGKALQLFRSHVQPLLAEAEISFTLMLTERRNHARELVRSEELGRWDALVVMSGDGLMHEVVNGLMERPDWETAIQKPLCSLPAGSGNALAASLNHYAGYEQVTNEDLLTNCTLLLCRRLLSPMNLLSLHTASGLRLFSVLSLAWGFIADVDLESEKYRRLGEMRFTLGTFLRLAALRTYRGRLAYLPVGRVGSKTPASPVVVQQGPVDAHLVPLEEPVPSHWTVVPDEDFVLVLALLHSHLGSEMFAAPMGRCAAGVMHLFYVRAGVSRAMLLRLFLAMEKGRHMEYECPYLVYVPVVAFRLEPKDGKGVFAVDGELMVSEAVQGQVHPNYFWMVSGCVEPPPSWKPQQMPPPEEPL

In the case of `CNC(=O)c1sc(-n2cnc3cc(OC)c(OC)cc32)cc1OCc1ccccc1C(F)(F)F`, the inhibition was -2.69% in [1]; -1.57% in [2]; -1.5% in experiment [3]; 5.33% in experiment [4]; 1.77% in experiment [5]; 9.1% in experiment [6]. Moreover, the inhibition came to 6.49% in [7]; 4.41% in [8]; 2.57% in [9]; 7.72% in experiment [10]; 5.28% in experiment [11]; 1.76% in [12]. Further, the inhibition in [13] was 2.01%; in experiment [14], 3.26%; in experiment [15], 4.32%; in experiment [16] it was 1.25%; in experiment [17], 1.86%; in experiment [18], 1.64%. The values for the inhibition in [19] and in [20] were -2.15% and 7.04%, respectively.
